MsrA inhibitor = inhibitors of bovine MsrA | 0.75% of 360,000 active | AID 651718 | purified bovine MsrA, absorbance read-out | inhibition, % at 15.5 µM; in the data active = inhibition above about 4.5%
PLC-gamma1 inh = blocks human PLC-gamma1 enzyme activity; purified PLC-gamma1, fluorogenic substrate, fluorescence; P19174; 0.84% of 370,000 active; inhibition, % at 12.2 µM; in the data active = inhibition above about 9.5%
PLC-beta3 inh = inhibitors of human phospholipase C beta3; Q01970; Purified PLC-beta3, fluorogenic substrate, fluorescence; inhibition, % at 12.2 µM; 0.18% of 370,000 active; AID 720704; in the data active = inhibition above about 11%
MsrA act = activators of bovine methionine sulfoxide reductase A. activation, % at 10.6 µM. 0.3% of 360,000 active. purified bovine MsrA, absorbance read-out; in the data active = activation above about 7.5%
MsrA activ conf = bovine methionine sulfoxide reductase A activation confirmed | shares compounds with MsrA act | purified bovine MsrA, absorbance read-out | activation, % at 10.6 µM | 12% of 1,000 active; in the data active = activation above about 4%;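 also: enzyme coupled to thioredoxin and thioredoxin reductase with NADPH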
Numbers stand for hits; 0 = inactive; - = no result given. This is a sample that favours compounds with a hit; in the whole collection about 1.9% have one here.

SMILES	MsrA inhibitor	PLC-gamma1 inh	PLC-beta3 inh	MsrA act	MsrA activ conf
COc1cc2c(cc1OC)C(c1cc([N+](=O)[O-])ccc1O)NCC2 (stereo unspecified)	0	0	0	9.0	0
COC(=O)Cc1nnn2c1[C@H](C)[C@@H](OC)c1ccccc1-2	0	0	0	-	-
O=C(CSc1nnc(-c2ccccc2)n1-c1ccccc1)Nc1ccc(Oc2ccccc2)cc1	-	0	0	-	-
Cc1[nH]c2ccccc2c1CC(=O)Nc1ccc(Nc2cccnc2)c(-c2ccc(-c3ccccc3)cc2F)c1	0	0	0	-	-
Clc1ccc(SCCOCCN2CCOCC2)cc1	0	0	0	0	-
O=C(c1cccnc1)N1CCN(C(=O)c2cccc(Cl)c2)CC1	0	0	0	0	-
COCCn1c2nc(=O)n(-c3ccccc3)c(=O)c-2nc2ccccc21	0	0	0	26	8.7
O=C(C[n+]1cc(-c2ccccc2)n2c1CCC2)c1cccs1	0	0	0	8.9	0
COc1cccc(-c2cc(C(F)(F)F)n3nc(N)nc3n2)c1	0	0	0	13.8	0
O=C(NN=Cc1c(F)c(F)c(F)c(F)c1F)c1ccc(NS(=O)(=O)c2cccs2)cc1	0	0	0	0	-
Cc1nc2c(OCc3ccc(C#N)cc3)cccn2c1N(C)Cc1cccs1	0	0	0	0	-
CC1CCCC(NC(=O)COC(=O)c2ccc([N+](=O)[O-])s2)C1C (stereo unspecified)	0	0	0	21	5.4
COc1ccc(-c2nnc(SCC(=O)NCc3ccco3)o2)cc1	0	0	0	0	-
C/C(=N\NC(=O)c1ccc(CSc2nncn2C)cc1)c1cccs1	0	0	0	0	-
CCCCN(C)C(=O)c1cc2cc3ccc(OC)cc3nc2o1	0	0	0	17.2	0
Cc1cc2c(nc1C)CCCN2S(=O)(=O)c1ccc(C#N)cc1	0	0	0	-	-
Cc1cccc(N(CC(=O)NC2CCCC2)C(=O)CCCC(=O)Nc2ccccn2)c1	0	0	0	7.7	0
CCN(CC)CCN1CNC(=S)NC1	0	0	0	0	-
CC(c1ccccc1)n1cc(C(=O)N2CCCC2)nn1 (stereo unspecified)	-	0	0	-	-
O=C(Nc1ccc(F)cc1)OCc1cn(Cc2cccc(C(F)(F)F)c2)nn1	-	0	0	-	-
CCc1ccc(N2C(=O)CN(CC(=O)OC)C2=S)cc1	0	0	0	0	-
O=C1c2ccccc2-c2nnc(-c3ccccc3)cc21	0	0	0	9.4	4.0
c1ccc(Nc2nc3ccccc3n3cnnc23)cc1	0	0	0	0	-
Cc1cccc(N(CC(=O)NC2CCCCC2)C(=O)CCCC(=O)Nc2ccccn2)c1	0	0	0	0	-
Cc1nn(C)c(C)c1CN(C)C(=O)C1(C)CC1(Br)Br (stereo unspecified)	0	0	0	9.6	0
SMILES	MsrA inhibitor	PLC-gamma1 inh	PLC-beta3 inh	MsrA act	MsrA activ conf
CCOc1ccc(C(=O)NC2CCN(C(=O)NCc3ccccc3)CC2)cc1	0	0	0	9.6	0
CCOC(=O)N1CCN(C(=O)C[C@H]2C[C@@]3(C(=O)OC)C(=C[C@H](COCc4ccccc4)O[C@@H]3C)N(Cc3ccco3)C2=O)CC1	-	0	0	-	-
CCN(CC)C(=O)CSc1ncnc2sc(-c3ccccc3)cc12	0	0	0	7.7	0
CC(NC(=S)Nc1c(Br)cccc1OC(F)F)C(C)(C)C (stereo unspecified)	0	0	0	9.0	0
CCN(C(=O)COC(=O)CCC(=O)c1ccc(Cl)cc1)c1c(N)n(Cc2ccccc2)c(=O)[nH]c1=O	0	0	0	7.7	0
COc1ccc(-c2nnc(SCC(=O)NC(=O)NCc3ccccc3)o2)cc1	0	0	0	9.7	0
O=Nc1c(O)[nH]c2c(F)cccc12	0	0	0	0	-
CCOC(=O)C1=C(C(=O)OCC)C2N(Cc3ccc(C(F)(F)F)cc3)c3ccccc3[C@@]23C[C@@H](C(=O)OC)N(S(=O)(=O)c2ccccc2C)C3=N1 (stereo partly specified)	0	0	0	-	-
CCCOC(=O)c1ccc(NC(=O)CN(C)Cc2cccs2)cc1	0	0	0	9.9	0
COC(=O)[C@@]12CCCCC=C1N(CCc1ccc(Cl)cc1)C(=O)[C@H]2CC(=O)NCc1ccc(C)o1	-	0	0	-	-
S=c1nc(-c2ccco2)[nH][nH]1	0	0	0	8.2	0
C/C=C/C=N\NC(=O)c1ccncc1	0	0	0	15	0
O=c1ccsn1Cc1ccccc1	0	0	0	17.8	5.6
CCOC(=O)c1c(NC(=O)C(NCCN(C)C)c2ccccc2)sc2c1CCCC2 (stereo unspecified)	0	0	0	0	-
COc1ccc2c(c1)[C@@H](NC(=O)c1ccncc1)[C@H](C)[C@H]2c1ccccc1	0	0	0	-	-
Cn1c(CO)cnc1SCC(=O)c1ccc(Br)cc1	0	0	0	13.4	0
Cc1ccc(C(=O)N/N=C/c2nc3ccccc3n2C)cc1	0	0	0	0	-
COC(=O)Nc1ccc(S(=O)(=O)Nc2ccc(O)cc2)cc1	0	0	0	0	-
O=C(C1CCN(S(=O)(=O)N2CCOCC2)CC1)N1CCN(c2ccccc2)CC1	0	0	0	10.2	0
NC(=S)NN=C1CSSC1	-	-	-	15	23
CCOC(=O)c1sc(=S)n(-c2ccccc2)c1SC	0	0	0	9.2	0
O=Cc1c[nH]c2ccc(S(=O)(=O)N3CCCCC3)cc12	0	0	0	0	-
Cn1c(Oc2ccncc2)nc2cc(-c3ccsc3)sc2c1=O	0	0	0	15	0
Cc1onc(-c2ccccc2)c1C(=O)NCC1CCN(C(=O)C(=O)c2cccs2)CC1	0	0	0	-	-
CC1CCN(CCCNC(=O)c2cn(C)c3ccc(S(=O)(=O)N4CCCC4)cc3c2=O)CC1	0	0	0	7.9	0
SMILES	MsrA inhibitor	PLC-gamma1 inh	PLC-beta3 inh	MsrA act	MsrA activ conf
O=C1N/C(=N\N=C\c2cccs2)SC1Cc1cccc(Cl)c1Cl (stereo unspecified)	0	0	0	0	-
Cc1[nH]c(C)c2c(=O)n(Cc3ccc(Cl)cc3)ncc12	0	0	0	14.2	0
O=C(COC(=O)Cc1ccccc1F)Nc1ccc2c(c1)OCCO2	0	0	0	11	0
O=C1c2ccccc2[C@@H]2C[C@@H](O)[C@H](Nc3ccccc3-c3ccccc3)CCN12	0	0	0	0	-
Cn1nc(N)nc1N1CCN(c2ccc(F)cc2)CC1	0	0	0	8.0	0
COc1ccc(N2CCN(Cc3cc4c(cc3O)CCC4)CC2)cc1	0	0	0	14	0
C=CCc1ccccc1OCC(O)CN1CCN(c2ccc(C)cc2)CC1 (stereo unspecified)	0	0	0	9.3	0
COc1ccc(NS(=O)(=O)c2cc(C)ccc2NC(=O)c2cc(C)oc2C)cc1	0	0	0	9.3	0
Brc1ccc(CN2CCN(c3ncc(Cc4ccccc4)cn3)CC2)cc1	0	0	0	-	-
